This excerpt belongs to a sample that is enriched for hits.
mHTT-CaM PPI inh = disrupts binding of mutant huntingtin to calmodulin | 3.6% of 190,000 active | inhibition, % at 15 µM | AID 1671202 | AlphaScreen His-mHTT/GST-CaM binding, luminescence;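 note: 0% = both proteins with DMSO and 100% = one protein alone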
Pf apPOL block = Pf-apPOL DNA polymerase inhibition | 0.25% of 210,000 active | inhibition, % at 10 µM | Recombinant Pf-apPOL, molecular beacon fluorescence, 1.5 h | AID 1794808
The depositor's hits bear a star. Cut-off read from the data, not from the text of the source: active = inhibition above about 50%; inactive = the rest.

What do the screens show for `O=C(O)C(Br)C12CC3CC(CC(O)(C3)C1)C2` (centres undefined)?
mHTT-CaM PPI inh: -3; Pf apPOL block: 1

How did Cc1cc(OC(=O)CCC2CCCC2)c([N+](=O)[O-])c(=O)[nH]1 do in these assays?
mHTT-CaM PPI inh: -3; Pf apPOL block: -4

How did CNC(=O)Cc1ccc(-n2c(C)nc3cccnc32)cc1 do in these assays?
mHTT-CaM PPI inh: 9; Pf apPOL block: 0

Results for CC(=O)NC(c1cccc(Cl)c1)c1cc(Cl)c2cccnc2c1O (centres undefined) ?
mHTT-CaM PPI inh: 100*; Pf apPOL block: -3

What do the screens show for `O=C(C1CC1)N1CCc2sc(S(=O)(=O)NCc3cccc(F)c3)cc2C1`?
mHTT-CaM PPI inh: 5; Pf apPOL block: 1

What do the screens show for `COc1ccccc1NC(=O)Nc1ccccc1NC(=O)c1ccccc1C`?
mHTT-CaM PPI inh: -10; Pf apPOL block: -3

What do the screens show for `Cc1ccc(C2=NN(C(=O)CN3CCOCC3)C(c3ccc(C)cc3)C2)cc1` (centres undefined)?
mHTT-CaM PPI inh: 62*; Pf apPOL block: -6

How did CC1=NN(c2ccc(Cl)c(Cl)c2)C(=O)/C1=C/c1ccccc1 do in these assays?
mHTT-CaM PPI inh: 15; Pf apPOL block: -3

How did CN1CCN(C(=O)CSc2nc3c(c(C(F)(F)F)c2C#N)CCC3)CC1 do in these assays?
mHTT-CaM PPI inh: 62*

What do the screens show for `CCCOc1ccc(N2C(=O)CC(N3CCN(c4ccc5c(c4)OCO5)CC3)C2=O)cc1` (centres undefined)?
mHTT-CaM PPI inh: 1; Pf apPOL block: -3

What do the screens show for `COc1ccc(N2CCN(c3ncc4c(n3)CCN(Cc3cccc(F)c3)C4)CC2)cc1`?
mHTT-CaM PPI inh: 51*; Pf apPOL block: -4

How did COc1cc(C(=O)O/N=C2\C=CC(=O)C=C2C)cc(OC)c1OC do in these assays?
mHTT-CaM PPI inh: inactive; Pf apPOL block: 0

Results for Cc1ccc(NCCC(=O)c2cccc([N+](=O)[O-])c2)cc1 ?
mHTT-CaM PPI inh: 27; Pf apPOL block: -5

How did Cc1ccc(N2C=C(C(=O)N3CCOCC3)S(=O)(=O)c3ccccc32)cc1Cl do in these assays?
mHTT-CaM PPI inh: -4; Pf apPOL block: 2

What do the screens show for `Cc1ccc(CCNS(=O)(=O)c2ccc3[nH]c4c(c3c2)CCCC4)cc1`?
mHTT-CaM PPI inh: 85*; Pf apPOL block: 0

What do the screens show for `O=C(Nc1ccccc1)C(Cc1c[nH]c2ccccc12)NC(=O)C(c1ccccc1)c1ccccc1` (centres undefined)?
mHTT-CaM PPI inh: 89*; Pf apPOL block: 1

What do the screens show for `COc1cc(C(=O)Nc2ccc(N3CCCCC3)cc2)c(Br)c(OC)c1OC`?
mHTT-CaM PPI inh: 16; Pf apPOL block: 2

How did COCCN=C1Nc2ccccc2NC12CCCN(C(=O)c1cc(OC)cc(OC)c1)C2 (centres undefined) do in these assays?
mHTT-CaM PPI inh: 0; Pf apPOL block: -2

How did CCCn1c(=O)c(C(=O)NCc2ccccc2Cl)c(O)c2ccccc21 do in these assays?
mHTT-CaM PPI inh: 4; Pf apPOL block: -4

What do the screens show for `O=c1nc2s/c(=C\c3ccccc3Br)c(=O)n2nc1-c1ccccc1`?
mHTT-CaM PPI inh: 7; Pf apPOL block: 5

How did COc1ccc(C2CC(O)(c3ccccc3)Oc3c(C)ccc(C(C)C)c32)cc1 (centres undefined) do in these assays?
mHTT-CaM PPI inh: 55*; Pf apPOL block: 2

What do the screens show for `CCCC(=O)NC(c1ccc(C)cc1)c1ccc2cccnc2c1O` (centres undefined)?
mHTT-CaM PPI inh: 100*; Pf apPOL block: 9

Results for Cc1ccc2c(c1)-c1c(ssc1=S)C(C)(C)N2C ?
mHTT-CaM PPI inh: 93*

What do the screens show for `CCCN(CCC)C(=O)C[n+]1ccc(/C=N/O)cc1`?
mHTT-CaM PPI inh: inactive; Pf apPOL block: -2

How did CCOc1cccc2c1OC1(CCC(C)CC1)N1N=C(c3ccco3)CC21 (centres undefined) do in these assays?
mHTT-CaM PPI inh: 25; Pf apPOL block: -17

Results for CCN(CC)CCC(c1ccc(OC)cc1)c1c(OC)cc(OC)c2c(C)cc(=O)oc12 (centres undefined) ?
mHTT-CaM PPI inh: 14; Pf apPOL block: -7

How did CCOC1CCCc2oc(-c3ccc(OC)cc3)c(C(=O)NN3CCN(C)CC3)c21 (centres undefined) do in these assays?
mHTT-CaM PPI inh: -16; Pf apPOL block: -9

How did C=CCN1C(=O)C(O)(CC(=O)c2ccc3c(c2)CCCC3)c2ccccc21 (centres undefined) do in these assays?
mHTT-CaM PPI inh: 57*; Pf apPOL block: 2

How did O=C(CSc1cn(Cc2ccc(Cl)cc2)c2ccccc12)NCc1ccco1 do in these assays?
mHTT-CaM PPI inh: 54*; Pf apPOL block: -2

How did COc1ccc(C2Nc3c(cccc3C(F)(F)F)C3C=CCC32)cc1[N+](=O)[O-] (centres undefined) do in these assays?
mHTT-CaM PPI inh: 38; Pf apPOL block: -9

What do the screens show for `COc1ccc(-n2nc3c(c2NC(=O)/C=C/c2ccco2)CSC3)cc1`?
mHTT-CaM PPI inh: 77*; Pf apPOL block: -9

What do the screens show for `CCCC(=O)NC(C)c1nc2ccccc2n1Cc1ccccc1F` (centres undefined)?
mHTT-CaM PPI inh: 4; Pf apPOL block: -1

How did OC(CNCCc1ccccc1)c1ccccc1 (centres undefined) do in these assays?
mHTT-CaM PPI inh: -2; Pf apPOL block: -6

What do the screens show for `COc1ccc(/C=C2/N=C(c3ccc(Br)cc3)OC2=O)c(OC)c1`?
mHTT-CaM PPI inh: 2; Pf apPOL block: -10

Results for COc1ccc2c(c1)C(C)=CC(C)(C)N2C(=O)C(C)N1C(=O)c2ccccc2C1=O (centres undefined) ?
mHTT-CaM PPI inh: 10; Pf apPOL block: -4

What do the screens show for `O=C(c1ccnc(-c2cccs2)c1)N1CCCCCC1`?
mHTT-CaM PPI inh: -4; Pf apPOL block: -8

What do the screens show for `COc1ccc(CN=Cc2[nH]c3ccc(Br)c(Cl)c3c2O)cc1`?
mHTT-CaM PPI inh: 69*; Pf apPOL block: 5

How did NNC(=O)c1ccc2[nH]c3c(c2c1)CCCC3 do in these assays?
mHTT-CaM PPI inh: 11; Pf apPOL block: 3

Results for CCOC(=O)c1ccccc1NC(=O)N1CCC2(CC1)Nc1ccccc1-n1cccc12 ?
mHTT-CaM PPI inh: 60*; Pf apPOL block: 4

Results for O=C(NCC1OCCc2ccccc21)C(=O)Nc1ccccn1 (centres undefined) ?
mHTT-CaM PPI inh: -5; Pf apPOL block: -26

Results for CCOC(=O)c1c(C)c(C(=O)Nc2cccc(C)c2C)c(C)n1C ?
mHTT-CaM PPI inh: 10; Pf apPOL block: -5

How did CC1=NOC(=O)/C1=C/c1ccc(OCc2cccc(F)c2)c(Cl)c1 do in these assays?
mHTT-CaM PPI inh: 1; Pf apPOL block: -4

Screening results deposited in PubChem BioAssay by University of Kansas High Throughput Screening Laboratory.
